# Test results published in the supplement of paper PMC4022240.
# ± gives the standard deviation.
# T1: HaloTag-ATRX ADD domain (163-292)
# T1 chain: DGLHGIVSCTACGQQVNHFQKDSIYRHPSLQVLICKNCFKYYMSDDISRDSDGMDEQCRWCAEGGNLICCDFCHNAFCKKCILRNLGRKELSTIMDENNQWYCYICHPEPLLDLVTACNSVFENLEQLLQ
# Experiments:
# Test in all cases: peptide microarray binding signal (635 nm), min-max normalized on array (fraction of array maximum); higher = stronger binding
# Conditions in all cases: peptide region: H3 30-42
# [1] = target: T1, HaloTag-ATRX ADD domain (163-292)
# Procedure, shortened: (§1)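 Within each library, mean intensities of triplicate spots were min-max scaled to give the binding signal. The spots were histone 13-mer peptide–cellulose conjugates on nitrocellulose with a Cy3 tracer, blocked overnight at 4°C. They were then probed for 1 h at 4°C using biotin-labelled HaloTag reader fusions (10 nM to 1 μM) with streptavidin-Alexa Fluor 647 or rabbit histone antibodies (1:10,000 to 1:2,000) with anti-rabbit Alexa 647, and scanned at 635 nm for signal and 532 nm for misprints on an Axon GenePix 4000B.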
# [2] = target: HaloTag-ING2 PHD (mouse Ing2 200-280)
# Procedure, shortened: as §1
# [3] = target: anti-H3K4me3 antibody ab8580
# Procedure, shortened: as §1
# [4] = target: anti-H3K9me3 antibody ab8898
# Procedure, shortened: as §1
# [5] = peptide modifications: H3K36me3 H3K37me2, binder concentration: 1:2,000 dilution
# [6] = peptide modifications: H3K36me3 H3K37me2, binder concentration: 1:10,000 dilution
# [7] = peptide modifications: H3K37ac, binder concentration: 1:2,000 dilution
# [8] = peptide modifications: H3K37ac, binder concentration: 1:10,000 dilution
# [9] = peptide modifications: H3K37me1, binder concentration: 1:2,000 dilution
# [10] = peptide modifications: H3K37me1, binder concentration: 1:10,000 dilution
# [11] = peptide modifications: H3K37me2, binder concentration: 1:2,000 dilution
# [12] = peptide modifications: H3K37me2, binder concentration: 1:10,000 dilution
# [13] = peptide modifications: H3K37me3, binder concentration: 1:2,000 dilution
# [14] = peptide modifications: H3K37me3, binder concentration: 1:10,000 dilution
# [15] = peptide modifications: H3T32ph H3K36ac, binder concentration: 1:2,000 dilution
# [16] = peptide modifications: H3T32ph H3K36ac, binder concentration: 1:10,000 dilution
# [17] = peptide modifications: H3T32ph H3K36me1, binder concentration: 1:2,000 dilution
# [18] = peptide modifications: H3T32ph H3K36me1, binder concentration: 1:10,000 dilution
# [19] = peptide modifications: H3T32ph H3K36me2, binder concentration: 1:2,000 dilution
# [20] = peptide modifications: H3T32ph H3K36me2, binder concentration: 1:10,000 dilution
# [21] = peptide modifications: H3T32ph H3K36me3, binder concentration: 1:2,000 dilution
# [22] = peptide modifications: H3T32ph H3K36me3, binder concentration: 1:10,000 dilution
# [23] = peptide modifications: H3T32ph, binder concentration: 1:2,000 dilution
# [24] = peptide modifications: H3T32ph, binder concentration: 1:10,000 dilution
binder,measurement,setting,value
PATGGVKKPHRYR [H3 30-42 P A T G G V Kme3 Kme2 P H R Y R],peptide microarray binding signal,"[1]; peptide modifications: H3K36me3 H3K37me2, binder concentration: 50 nM",0.002539 ± 1.1e-05
same,peptide microarray binding signal,"[1]; peptide modifications: H3K36me3 H3K37me2, binder concentration: 500 nM",0.00462 ± 0.00097
same,peptide microarray binding signal,"[2]; peptide modifications: H3K36me3 H3K37me2, binder concentration: 10 nM",0.00471 ± 0.0004
same,peptide microarray binding signal,"[2]; peptide modifications: H3K36me3 H3K37me2, binder concentration: 100 nM",0.00347 ± 0.00061
same,peptide microarray binding signal,[3]; [5],0.00132 ± 0.00026
same,peptide microarray binding signal,[3]; [6],0.00805 ± 0.0039
same,peptide microarray binding signal,[4]; [5],0.00571 ± 0.0035
same,peptide microarray binding signal,[4]; [6],0.00363 ± 0.00092
PATGGVKKPHRYR [H3 30-42 P A T G G V K Kac P H R Y R],peptide microarray binding signal,"[1]; peptide modifications: H3K37ac, binder concentration: 50 nM",0.00991 ± 0.00064
same,peptide microarray binding signal,"[1]; peptide modifications: H3K37ac, binder concentration: 500 nM",0.0214 ± 0.0021
same,peptide microarray binding signal,"[2]; peptide modifications: H3K37ac, binder concentration: 10 nM",0.0263 ± 0.00079
same,peptide microarray binding signal,"[2]; peptide modifications: H3K37ac, binder concentration: 100 nM",0.0376 ± 0.0021
same,peptide microarray binding signal,[3]; [7],0.0146 ± 0.0013
same,peptide microarray binding signal,[3]; [8],0.014 ± 0.00079
same,peptide microarray binding signal,[4]; [7],0.0131 ± 0.00032
same,peptide microarray binding signal,[4]; [8],0.00663 ± 0.00069
PATGGVKKPHRYR [H3 30-42 P A T G G V K Kme P H R Y R],peptide microarray binding signal,"[1]; peptide modifications: H3K37me1, binder concentration: 50 nM",0.0106 ± 0.00056
same,peptide microarray binding signal,"[1]; peptide modifications: H3K37me1, binder concentration: 500 nM",0.0245 ± 0.0059
same,peptide microarray binding signal,"[2]; peptide modifications: H3K37me1, binder concentration: 10 nM",0.0491 ± 0.0011
same,peptide microarray binding signal,"[2]; peptide modifications: H3K37me1, binder concentration: 100 nM",0.0698 ± 0.0049
same,peptide microarray binding signal,[3]; [9],0.0068 ± 0.00068
same,peptide microarray binding signal,[3]; [10],0.00765 ± 0.00036
same,peptide microarray binding signal,[4]; [9],0.00234 ± 4.8e-05
same,peptide microarray binding signal,[4]; [10],0.00225 ± 5.4e-05
PATGGVKKPHRYR [H3 30-42 P A T G G V K Kme2 P H R Y R],peptide microarray binding signal,"[1]; peptide modifications: H3K37me2, binder concentration: 50 nM",0.0036 ± 0.00019
same,peptide microarray binding signal,"[1]; peptide modifications: H3K37me2, binder concentration: 500 nM",0.00771 ± 0.00019
same,peptide microarray binding signal,"[2]; peptide modifications: H3K37me2, binder concentration: 10 nM",0.0121 ± 0.00097
same,peptide microarray binding signal,"[2]; peptide modifications: H3K37me2, binder concentration: 100 nM",0.0202 ± 0.002
same,peptide microarray binding signal,[3]; [11],0.00302 ± 0.00039
same,peptide microarray binding signal,[3]; [12],0.00297 ± 0.00012
same,peptide microarray binding signal,[4]; [11],0.00163 ± 0.00014
same,peptide microarray binding signal,[4]; [12],0.001441 ± 1.4e-05
PATGGVKKPHRYR [H3 30-42 P A T G G V K Kme3 P H R Y R],peptide microarray binding signal,"[1]; peptide modifications: H3K37me3, binder concentration: 50 nM",0.00621 ± 0.00029
same,peptide microarray binding signal,"[1]; peptide modifications: H3K37me3, binder concentration: 500 nM",0.00781 ± 0.00023
same,peptide microarray binding signal,"[2]; peptide modifications: H3K37me3, binder concentration: 10 nM",0.00949 ± 0.00038
same,peptide microarray binding signal,"[2]; peptide modifications: H3K37me3, binder concentration: 100 nM",0.0356 ± 0.036
same,peptide microarray binding signal,[3]; [13],0.00183 ± 9e-05
same,peptide microarray binding signal,[3]; [14],0.00234 ± 4.2e-05
same,peptide microarray binding signal,[4]; [13],0.00216 ± 0.00026
same,peptide microarray binding signal,[4]; [14],0.00185 ± 5.2e-05
PATGGVKKPHRYR [H3 30-42 P A Tph G G V Kac K P H R Y R],peptide microarray binding signal,"[1]; peptide modifications: H3T32ph H3K36ac, binder concentration: 50 nM",0.00502 ± 0.00015
same,peptide microarray binding signal,"[1]; peptide modifications: H3T32ph H3K36ac, binder concentration: 500 nM",0.0116 ± 0.0013
same,peptide microarray binding signal,"[2]; peptide modifications: H3T32ph H3K36ac, binder concentration: 10 nM",0.0123 ± 0.00025
same,peptide microarray binding signal,"[2]; peptide modifications: H3T32ph H3K36ac, binder concentration: 100 nM",0.023 ± 0.0019
same,peptide microarray binding signal,[3]; [15],0.00191 ± 0.00028
same,peptide microarray binding signal,[3]; [16],0.00257 ± 0.00023
same,peptide microarray binding signal,[4]; [15],0.00193 ± 0.00036
same,peptide microarray binding signal,[4]; [16],0.00167 ± 0.00013
PATGGVKKPHRYR [H3 30-42 P A Tph G G V Kme K P H R Y R],peptide microarray binding signal,"[1]; peptide modifications: H3T32ph H3K36me1, binder concentration: 50 nM",0.00552 ± 0.00021
same,peptide microarray binding signal,"[1]; peptide modifications: H3T32ph H3K36me1, binder concentration: 500 nM",0.00914 ± 0.00072
same,peptide microarray binding signal,"[2]; peptide modifications: H3T32ph H3K36me1, binder concentration: 10 nM",0.00871 ± 0.00013
same,peptide microarray binding signal,"[2]; peptide modifications: H3T32ph H3K36me1, binder concentration: 100 nM",0.0167 ± 0.0011
same,peptide microarray binding signal,[3]; [17],0.00193 ± 0.00024
same,peptide microarray binding signal,[3]; [18],0.00257 ± 0.00014
same,peptide microarray binding signal,[4]; [17],0.00118 ± 0.00016
same,peptide microarray binding signal,[4]; [18],0.00144 ± 0.00011
PATGGVKKPHRYR [H3 30-42 P A Tph G G V Kme2 K P H R Y R],peptide microarray binding signal,"[1]; peptide modifications: H3T32ph H3K36me2, binder concentration: 50 nM",0.00313 ± 0.0002
same,peptide microarray binding signal,"[1]; peptide modifications: H3T32ph H3K36me2, binder concentration: 500 nM",0.00695 ± 0.00032
same,peptide microarray binding signal,"[2]; peptide modifications: H3T32ph H3K36me2, binder concentration: 10 nM",0.0113 ± 0.00095
same,peptide microarray binding signal,"[2]; peptide modifications: H3T32ph H3K36me2, binder concentration: 100 nM",0.0184 ± 0.00072
same,peptide microarray binding signal,[3]; [19],0.00266 ± 8.2e-05
same,peptide microarray binding signal,[3]; [20],0.00262 ± 0.00017
same,peptide microarray binding signal,[4]; [19],0.00142 ± 7.1e-05
same,peptide microarray binding signal,[4]; [20],0.00127 ± 1.3e-05
PATGGVKKPHRYR [H3 30-42 P A Tph G G V Kme3 K P H R Y R],peptide microarray binding signal,"[1]; peptide modifications: H3T32ph H3K36me3, binder concentration: 50 nM",0.00426 ± 9.2e-05
same,peptide microarray binding signal,"[1]; peptide modifications: H3T32ph H3K36me3, binder concentration: 500 nM",0.00686 ± 0.00012
same,peptide microarray binding signal,"[2]; peptide modifications: H3T32ph H3K36me3, binder concentration: 10 nM",0.00925 ± 0.00068
same,peptide microarray binding signal,"[2]; peptide modifications: H3T32ph H3K36me3, binder concentration: 100 nM",0.0248 ± 0.0061
same,peptide microarray binding signal,[3]; [21],0.0335 ± 0.008
same,peptide microarray binding signal,[3]; [22],0.0116 ± 0.0022
same,peptide microarray binding signal,[4]; [21],0.0489 ± 0.013
same,peptide microarray binding signal,[4]; [22],0.0155 ± 0.0012
PATGGVKKPHRYR [H3 30-42 P A Tph G G V K K P H R Y R],peptide microarray binding signal,"[1]; peptide modifications: H3T32ph, binder concentration: 50 nM",0.004984 ± 4.8e-05
same,peptide microarray binding signal,"[1]; peptide modifications: H3T32ph, binder concentration: 500 nM",0.0106 ± 0.00088
same,peptide microarray binding signal,"[2]; peptide modifications: H3T32ph, binder concentration: 10 nM",0.00812 ± 0.00079
same,peptide microarray binding signal,"[2]; peptide modifications: H3T32ph, binder concentration: 100 nM",0.0157 ± 0.0015
same,peptide microarray binding signal,[3]; [23],0.00115 ± 3.8e-05
same,peptide microarray binding signal,[3]; [24],0.001484 ± 1.4e-05
same,peptide microarray binding signal,[4]; [23],0.000574 ± 2.6e-05
same,peptide microarray binding signal,[4]; [24],0.0011 ± 1.1e-05
